L3MBTL1 inh – L3MBTL1 (human) inhibition; Q9Y468; AlphaScreen L3MBTL1–H3K9me1 peptide binding; Potency, µM (highest dose often 57.1 µM), for inactives: top-dose activity, negative = inhibition, hits mostly inhibitors; 0.66% of 230,000 active; AID 485360; note: potency is the fitted concentration of half-maximal effect; % is set by controls: 0 for no effect and ±100 for the full control effect; nearly all actives have a fitted effect of over 60% in size
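L3MBTL1 50 nM + b-AHA-H3(1-15)K9me1 75 nM, 30 min RT; compound added, 30 min RT; streptavidin donor/Ni-chelate acceptor beads 10 ug/mL each final, 30 min RT dark; AlphaScreen read.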
JMJD2A Tudor inh – JMJD2A Tudor domain (human) inhibition. AlphaScreen JMJD2A-Tudor / H3K4me3 peptide binding. 4.4% of 390,000 active. O75164. Potency, µM (doses to about 114 µM), without a hit: at the highest dose activity change, negative = inhibition, usual class: inhibitors; note: potency is the fitted concentration of half-maximal effect; % is set by controls: 0 for no effect and ±100 for the full control effect; nearly all actives have a fitted effect of over 50% in size
G9a block – inhibitors of human histone lysine methyltransferase G9a; Q96KQ7; Potency, µM (doses to about 102 µM), for the others: at the top dose activity, negative = inhibition, actives largely listed as inhibitors; G9a H3K9 monomethylation, AlphaScreen, 2 h; 8.8% of 350,000 active; AID 504332; note: potency is the fitted concentration of half-maximal effect; % is set by controls: 0 for no effect and ±100 for the full control effect; nearly all actives have a fitted effect of over 75% in size
Target sequence (Q96KQ7 913-1193 limits assumed): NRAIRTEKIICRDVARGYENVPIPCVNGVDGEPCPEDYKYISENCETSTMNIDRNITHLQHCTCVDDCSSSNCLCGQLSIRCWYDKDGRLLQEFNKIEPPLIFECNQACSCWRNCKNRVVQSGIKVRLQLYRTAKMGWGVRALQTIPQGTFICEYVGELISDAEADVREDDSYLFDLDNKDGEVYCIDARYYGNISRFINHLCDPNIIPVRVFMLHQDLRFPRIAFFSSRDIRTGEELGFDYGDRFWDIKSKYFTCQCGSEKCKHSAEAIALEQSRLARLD
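Signal arises when biotinylated H3K9 peptide, once monomethylated, bridges streptavidin donor and antibody-captured acceptor beads. Enzyme at 20 nM was preincubated 15 min with test compounds; peptide 500 nM and SAM 20 uM then reacted for 2 h.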
Sfp PPTase inh – blocks B. subtilis Sfp PPTase activity; AID 1490; 3.5% of 310,000 active; Biochemical Sfp PPTase activity, qHTS; Q9F4F7; Potency, µM, for inactives: largest response in the series, negative = inhibition, actives largely listed as inhibitors;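 note: the enzyme is Sfp with the accession as filed and its product quenches rhodamine fluorescence; potency is the fitted concentration of half-maximal effect; 0% = enzyme reaction without inhibitor and -100% = no enzyme wells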
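Sfp 15 nM + cpd, 15 min RT; start w/ rhodamine-CoA 5 uM, BHQ-2-YbbR 12.5 uM (final); 50 mM Hepes pH 7.6, 10 mM MgCl2, 0.01% NP-40, 0.01% BSA; read 525/598 nm at 0 and 30 min.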
BAZ2B block – inhibitors of human BAZ2B bromodomain | Q9UIF8 | AlphaScreen BAZ2B-H3K14Ac peptide displacement | Potency, µM (top dose mostly 114 µM), for the others: at the highest dose activity change, negative = inhibition, most hits filed as inhibitors | 4.4% of 360,000 active | AID 504333; note: potency is the fitted concentration of half-maximal effect; % is set by controls: 0 for no effect and ±100 for the full control effect; nearly all actives have a fitted effect of over 60% in size
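Inhibition is scored as reduced AlphaScreen emission. The BAZ2B/b-H3(5-23)K14Ac complex (50 nM each) in PBS pH 7.4, 0.01% Tween-20 meets compound (up to 110 uM) for 30 min at RT before bead addition.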
HP1b binding inh – inhibitors of HP1-beta chromodomain binding to methylated histone tails; P83916; AlphaScreen HP1-beta / biotin-H3K9me3 peptide binding; Potency, µM (top dose mostly 114 µM), inactives show top-dose activity change, negative = inhibition, hits mostly inhibitors; 0.56% of 390,000 active; note: potency is the fitted concentration of half-maximal effect; nearly all actives have a fitted effect of over 70% in size
Target sequence (P83916 whole entry, looked up): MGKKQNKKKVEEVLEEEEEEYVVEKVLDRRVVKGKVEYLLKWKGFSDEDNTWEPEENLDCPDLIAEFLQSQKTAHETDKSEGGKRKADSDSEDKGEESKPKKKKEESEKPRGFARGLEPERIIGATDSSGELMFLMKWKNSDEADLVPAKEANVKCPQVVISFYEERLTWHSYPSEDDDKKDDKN
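Compound inhibition of the preformed complex between 50 nM HP1-beta and 50 nM biotinylated H3K9me3 peptide was read by AlphaScreen. Buffer was PBS pH 7.4 with 0.01% Tween-20. Incubations ran 30 min at room temperature, with 10 ug/mL donor/acceptor beads.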
Sfp inh conf – Sfp phosphopantetheinyl transferase inhibition, confirmation | Sfp PPTase enzymatic assay, qHTS titration | Potency, µM (series often up to 114 µM), for inactives: at the highest dose activity change, negative = inhibition, actives largely listed as inhibitors | 79% of 380 active | shares compounds with Sfp PPTase inh;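 note: potency is the fitted concentration of half-maximal effect; plate controls were uninhibited Sfp reaction for no effect and no enzyme control for full effect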
Target sequence (Q9F4F7 whole entry, looked up): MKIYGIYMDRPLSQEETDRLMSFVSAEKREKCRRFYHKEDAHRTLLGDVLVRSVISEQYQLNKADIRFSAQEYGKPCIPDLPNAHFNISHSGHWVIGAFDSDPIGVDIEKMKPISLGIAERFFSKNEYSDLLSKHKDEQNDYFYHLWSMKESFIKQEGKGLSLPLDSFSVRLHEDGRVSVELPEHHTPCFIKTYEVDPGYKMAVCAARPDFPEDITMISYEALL
Sfp gel assay – Inhibits B. subtilis Sfp phosphopantetheinylation; 20% of 210 active; Potency, µM, most hits filed as inhibitors; AID 2707; shares compounds with Sfp PPTase inh; purified Sfp, gel-based phosphopantetheinylation read-out;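 active = potency below 100 µM; inconclusive = dose-dependent response but potency above 100 µM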;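 note: band intensities scaled against SCH202676 control wells before curve fitting; potency is an IC50 for inhibitors of Sfp transfer activity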
The depositor's hits bear a star; i = inactive; ? = inconclusive; . = no result shown; ! = repeats disagree; [ ] = dose if it differs, or a comment. Hits are enriched below; roughly 12% of the tested compounds scored in any of these assays. Unless noted, calls come from the whole dose curve; as a rule, active = well fitted curve in the direction sought with a large enough effect; inconclusive = small, poorly fitted or top-dose-only effect, or another doubt; inactive = no such curve, though single readings can be large; an effect the other way counts as inactive or inconclusive.

SMILES | L3MBTL1 inh | JMJD2A Tudor inh | G9a block | Sfp PPTase inh | BAZ2B block | HP1b binding inh | Sfp inh conf | Sfp gel assay
Cc1ccccc1NC(=O)CSc1nc(-c2ccc(F)cc2)nc2c1Cc1ccccc1O2 | . | -11% | -6%[59 µM] | . | -7% | 36% | . | .
Cc1ccc(C)c(NC(=O)CCN2CCN(c3ccccc3F)CC2)c1 | . | -5% | -9%[2.33 µM] | 12% | 1% | 25% | . | .
COc1ccccc1C(=O)Nc1ccnn1C1CCN(CCC(C)c2ccc(C)o2)CC1 (stereo not drawn) | . | -34% | 7.1µM* | 50µM* | -28% | -18% | 19µM* | .
Fc1ccc(-c2noc3ncnc(NCCc4ccccc4)c23)cc1 | . | 16% | 6%[59 µM] | . | 22%[57.1 µM] | 35% | . | .
Cc1ccc(/C=C/C(=O)NCCc2ccccc2)o1 | -12% | 28µM* | 8.9µM* | 7.9µM* | ? | ? | 19µM* | .
COc1ccc(C(=O)C2CCCN(C(=O)CCc3scnc3C)C2)c(C)c1 (stereo not drawn) | -23% | -13% | . | 13µM* | 28% | 33% | 6% | .
O=C(/C=C/c1ccccc1)Nc1cccc(S(=O)(=O)Nc2ccccc2F)c1 | -6% | 45µM* | 1.6µM* | 4µM* | 45µM* | ? | 3.7µM* | .
CCOC(=O)c1nn(-c2ccccc2C)c(=O)c2c(N)scc12 | 0% | 18µM* | 3.2µM* | 3.2µM* | 79µM* | -16% | 15µM* | .
COc1ccc(CNCCNC(=O)c2ccco2)c(OC)c1OC | . | ? | ? | -3% | ? | ? | . | .
Cc1ccn2c(Nc3ccc4c(c3)OCO4)c(-c3ccccn3)nc2c1 | 8.9µM* | 13µM* | ? | 2.8µM* | 13µM* | 50µM* | ? | i
CC(=O)O[C@H]1C(=O)[C@@]2(C)[C@H]([C@H](OC(=O)c3ccccc3)[C@]3(O)C[C@H](OC(=O)[C@H](O)C(NC(=O)c4ccccc4)c4ccccc4)C(C)=C1C3(C)C)[C@]1(OC(C)=O)CO[C@@H]1C[C@@H]2O (stereo partly drawn) | . | -8% | 12%[12.7 µM] | 10µM* | -18% | 43% | 30µM* | i
COc1ccc(-c2csc(NC(=O)CSc3n[nH]c(C)n3)n2)cc1 | . | -15% | 6%[59 µM] | 0% | -14% | 15% | . | .
Cc1ccc(-c2[nH]ncc2CNCc2ccccc2)cc1 | . | -13% | . | . | . | 36% | . | .
Cc1c(C(=O)NCc2ccccc2Br)oc2c1-c1[nH]ncc1CC2 | . | 0% | -46%[59 µM] | . | -2% | 43% | . | .
CCCN(C(=O)Cn1nc(Cc2ccncc2)c2ccccc2c1=O)c1ccccc1C | . | -26% | -2%[59 µM] | . | -29% | 14% | . | .
Clc1cc(Cl)c2nc(N3CCCCC3)sc2c1 | 48% | 119% | ? | 10µM* | 141% | 103% | 47µM* | .
CCOC(=O)c1c(C)n(O)c2ccc(Cl)cc2c1=O | 4% | -16% | ? | 35µM* | -32% | 19% | 74µM* | i
Nc1cccn2c(-c3ccc(Cl)cc3)cnc12 | -4% | -5%[11.4 µM] | 50µM* | 16µM* | 50µM* | ? | ? | ?
CC(C)(C)c1ccc(OCCC(=O)NCCc2ccc(S(N)(=O)=O)cc2)cc1 | . | -5% | ? | 20µM* | -6% | 33% | 12% | .
Nc1cccnc1Sc1cccc(Cl)c1 | -11% | -15% | -39% | 3.2µM* | -36%[57.1 µM] | 42% | 19µM* | .
O=C(c1ccccc1)N1CCN(C(=S)NCc2ccco2)CC1 | -10% | -1% | -24% | 35µM* | . | 9% | 33µM* | ?
CC/C(O)=C(/C#N)c1nnc2n1CCCCC2 | -3% | 28µM* | ? | 14µM* | 79µM* | 21% | 3% | i
COC(=O)c1ccccc1NC(=O)c1nc2nc(C)cc(C)n2n1 | . | -13% | -3%[12.7 µM] | 7% | -6% | 13% | . | .
COc1ccccc1N1C(=O)C=C(Sc2nc(C)cc(C)n2)C1=O | -6% | 7.9µM* | 0.45µM* | 3.2µM* | ? | 8.9µM* | 1.7µM* | 6.2µM*
Nc1cc(=O)[nH]c(SCc2ccc(Cl)cc2Cl)n1 | . | -22% | 23% | 3% | -11% | 54% | . | .
SMILES | L3MBTL1 inh | JMJD2A Tudor inh | G9a block | Sfp PPTase inh | BAZ2B block | HP1b binding inh | Sfp inh conf | Sfp gel assay
C=CCn1c(SCC(=O)N2N=C(c3ccco3)CC2c2ccco2)nnc1-c1ccncc1 (stereo not drawn) | 0% | -19% | 3%[59 µM] | 12% | 0% | 16% | . | .
COC(=O)Nc1sc2c(c1C(N)=O)CCC(C)C2 (stereo not drawn) | 2% | -23% | 14µM* | 3.5µM* | -20% | 10% | 15µM* | .
Cc1cc(Cl)cc(C)c1OCCCCN1CCOCC1 | 7% | -15% | ? | 12% | 10% | 39% | . | .
CCOc1ccc(C(=O)NC2CCCCCCC2)cc1 | . | 12% | . | . | . | 28% | . | .
COc1ccc(NC(=O)c2cc(Cl)ccc2NC(=O)c2ccco2)c(OC)c1 | . | ? | -11% | 16µM* | -17% | 42% | 47µM* | i
CNC[C@H](O)c1ccc(O)c(O)c1 | ? | -28% | 7.9µM*! | 25µM*! | 50µM* | 14% | ? | i
c1ccc(-c2ccc(-c3nc(-c4ccccn4)no3)cc2)cc1 | . | -2% | 8%[12.7 µM] | 40µM* | 11% | 77% | 53µM* | i
CCOC(=O)c1nn(-c2ccccc2)c(=O)c2c(N)scc12 | -9% | -34%[11.4 µM] | 1.6µM* | 13µM* | . | 22% | 19µM* | .
COC(=O)c1sc(NC(=O)c2cc(-c3ccccc3)nc3ccccc23)c(C#N)c1C | -13% | -3%[57.1 µM] | ? | 0.63µM* | -33% | 7.9µM* | 8.3µM* | .
CC(=O)CCc1oc2ccc(NC(C)=O)cc2c1-c1ccc(C)o1 | 0% | ? | 13µM* | 13µM* | ? | 11% | 15µM* | i
CN1CCN(CCCNC(=O)Cn2c(-c3cccs3)cc3cc(Cl)ccc32)CC1 | . | -33% | ? | . | -37% | -6% | . | .
Cc1cccc(N2CCC(N3CCN(C4CCCCC4)C(CCO)C3)CC2)c1C (stereo not drawn) | 16µM* | -1% | 16µM* | 10µM* | 45µM* | 18% | -7% | i
